pPAFAH inh – pPAFAH (human) enzyme inhibition. inhibition, % at 3.39 µM. Q13093. AID 463082. recombinant pPAFAH, FP-rhodamine probe fluorescence polarization. hit rate 1.5% among 330,000;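 active = inhibition above the mean inhibition across the screen plus 3 SD, cut at about 25% in these data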;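 also: inhibitors block binding of the rhodamine activity-based probe so polarization drops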
Target sequence (Q13093 whole entry, looked up): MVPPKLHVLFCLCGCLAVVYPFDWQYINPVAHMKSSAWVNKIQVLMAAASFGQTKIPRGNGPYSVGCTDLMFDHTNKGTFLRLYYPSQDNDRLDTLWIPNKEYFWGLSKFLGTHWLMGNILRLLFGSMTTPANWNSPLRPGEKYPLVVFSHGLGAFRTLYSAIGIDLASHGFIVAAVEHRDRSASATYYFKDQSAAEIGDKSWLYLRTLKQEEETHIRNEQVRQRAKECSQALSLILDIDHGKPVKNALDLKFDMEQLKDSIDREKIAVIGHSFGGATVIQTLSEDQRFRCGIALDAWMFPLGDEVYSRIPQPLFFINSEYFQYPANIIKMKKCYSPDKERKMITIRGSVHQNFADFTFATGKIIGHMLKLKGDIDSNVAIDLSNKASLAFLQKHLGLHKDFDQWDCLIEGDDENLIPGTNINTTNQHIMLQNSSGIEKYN
PAFAH1B2 FP inh – blocks human PAF acetylhydrolase 1b catalytic subunit 2. P68402. recombinant PAFAH1B2, FP-rhodamine activity probe, fluorescence polarization. inhibition, % at 3.39 µM. hit rate 1.2% among 340,000. AID 492953;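 active = inhibition above the mean of all tested compounds plus 3 SD, cut at about 24% in these data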
PAFAH2 inh – PAFAH2 (human) inhibition; inhibition, % at 3.39 µM; AID 492956; recombinant PAFAH2, FP-rhodamine activity probe, fluorescence polarization; Q99487; hit rate 0.99% among 340,000;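 active = inhibition above the mean over all tested compounds plus 3 SD, cut at about 30% in these data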;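 also: inhibitors block probe labeling of enzyme so polarization drops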
Fam108B inh – counter-screen for RBBP9 inhibitors: inhibitors of mouse Fam108B | recombinant Fam108B, FP-Rh probe fluorescence polarization | inhibition, % at 9.51 µM | hit rate 0.33% among 300,000 | AID 1947;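 active = inhibition above the screen mean inhibition plus 3 SD, computed separately per campaign, cut at about 18% in these data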;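 also: inhibitors lower polarization as less probe binds the enzyme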
PME-1 inh – PME-1 (human) inhibition; Q9Y570; recombinant PME-1, FP-Rh probe fluorescence polarization; inhibition, % at 5.9 µM; hit rate 0.53% among 320,000;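 active = inhibition above the campaign mean of all compounds plus 3 SD, cut at about 26% in these data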;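 also: competitive labeling of PME-1 active site by serine hydrolase directed probe; inhibitors block probe labeling so polarization falls and inhibition rises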
PAFAH1B3 FP inh – inhibitors of human PAFAH1B3; Q15102; AID 492972; recombinant PAFAH1B3, FP-rhodamine probe, fluorescence polarization; hit rate 0.28% among 340,000; inhibition, % at 3.39 µM;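 active = inhibition above the screen-wide average of all tested compounds plus 3 SD, cut at about 25% in these data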
Target sequence (Q15102 whole entry, looked up): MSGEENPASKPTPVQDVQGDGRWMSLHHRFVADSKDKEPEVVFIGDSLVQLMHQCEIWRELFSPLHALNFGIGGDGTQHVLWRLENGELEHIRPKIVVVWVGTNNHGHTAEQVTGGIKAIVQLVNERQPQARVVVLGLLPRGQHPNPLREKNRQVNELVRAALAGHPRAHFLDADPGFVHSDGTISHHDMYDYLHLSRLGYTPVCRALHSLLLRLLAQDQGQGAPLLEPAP
Hits are given with their value; 0 = inactive; - = no result given. Sampled rows, rich in hits. Any-hit rate of the full collection: about 2.9%.

SMILES | pPAFAH inh | PAFAH1B2 FP inh | PAFAH2 inh | Fam108B inh | PME-1 inh | PAFAH1B3 FP inh
C/C(=N\NC(=O)c1cccc(S(=O)(=O)Nc2ccc(C)cc2C)c1)c1ccncc1 | - | 0 | 0 | - | - | 0
O=C(COC(=O)CCS(=O)(=O)c1ccc(Cl)cc1)NCCc1ccc(Cl)cc1Cl | 0 | 26 | 0 | 0 | 0 | 0
O=S(=O)(c1ccc(-c2csc(Nc3ccc(F)cc3)n2)cc1)N1CCCC1 | 0 | 0 | 0 | 0 | 0 | 0
Cc1cc2n(n1)C(c1ccc(N(C)C)cc1)Nc1ccccc1-2 (stereo not drawn) | 26 | 0 | 0 | 0 | 0 | 0
O=C1SC(SCc2ccccc2)=N/C1=C\c1ccc(C(=O)O)cc1 | 0 | 0 | 0 | 0 | 0 | 0
CCOC(=O)c1c(C)[nH]c(C(=O)OCC(=O)Nc2cc(Cl)ccc2OC)c1C | 0 | 0 | 0 | 0 | 0 | 0
COc1cc(/C=C2\CC/C(=C\c3cc(OC)c(OC)c(OC)c3)C2=O)cc(OC)c1OC | 0 | 0 | 0 | 0 | 0 | 0
CCN(CC)S(=O)(=O)c1ccc(N2CCCCC2)c(NC(=O)/C=C/c2cc(OC)c(OC)c(OC)c2)c1 | 0 | 0 | 0 | 0 | 0 | 0
Cc1ccc(C)c(N=Cc2cc3c(cc2[N+](=O)[O-])OCO3)c1 | 0 | 0 | 0 | 0 | 0 | 0
CCCCC/C=C\C/C=C\C/C=C\C/C=C\CCCC(=O)O | 47 | - | - | 0 | 0 | -
C/C(=N\NC(=O)c1ccc([N+](=O)[O-])cc1)c1cccc([N+](=O)[O-])c1 | 0 | 0 | 0 | 0 | 0 | 0
CCOc1ccc(/C=C2\SC(=S)N(C(C(=O)O)c3ccccc3)C2=O)cc1OC (stereo not drawn) | 0 | 0 | 0 | 0 | 35 | 0
CC(C)N1C(=O)c2ccccc2N(Cc2ccccc2)S1(=O)=O | 0 | 0 | 0 | 0 | 0 | 0
Cc1ccc(CCNS(=O)(=O)c2ccc3c(c2)C(C)(C)C(=O)N3C)cc1 | 25 | 0 | 0 | 0 | 0 | 0
O=C(Nc1ccc(OC(F)(F)F)cc1)c1ccc2nccnc2c1 | 0 | 0 | 0 | 0 | 0 | 0
COc1ccc(C2CC(c3ccccc3)=NN2c2ccc(N)cc2)cc1 (stereo not drawn) | 26 | 0 | 0 | 0 | 0 | 0
Cc1ccccc1C(=O)NC(CC(C)C)C(=O)Nc1ccc(S(N)(=O)=O)cc1 (stereo not drawn) | 0 | 0 | 0 | 0 | 0 | 0
CC12CC3CC(C)(C1)CC(C(=O)NC1=NCCS1)(C3)C2 | 0 | 28 | 0 | 0 | 0 | 0
COc1ccc(NS(=O)(=O)c2cc(N=Nc3c(O)[nH]c(=O)[nH]c3=O)ccc2Cl)cc1 | 0 | 0 | 0 | - | - | 0
O=C(C[C@@H]1C/C=C/CC[C@@H](Cc2ccc(F)cc2)C(=O)O[C@@H](c2ccccc2)CNC1=O)NCCO | 0 | 0 | 0 | - | - | 0
COc1ccc(O)c(C(=O)c2cc(SCC(=O)O)c3nc4sc5c(c4c(=O)n3c2)CCCC5)c1 | 28 | 0 | 0 | 0 | 0 | 0
O=C1N(CN2CCN(c3cccc(Cl)c3)CC2)c2ccccc2C12OCCCO2 | 0 | 0 | 0 | 0 | 0 | 0
Cc1ccc(CSCCNS(=O)(=O)c2ccc(C)cc2)cc1 | 0 | 25 | 0 | 0 | 0 | 0
COc1ccc(NS(=O)(=O)c2ccc(NS(=O)(=O)c3ccc(C)cc3)cc2)nn1 | 0 | 24 | 0 | 0 | 0 | 0
Cc1ccccc1-c1nc2ccccc2[nH]1 | 0 | 0 | 0 | 0 | 0 | 0
SMILES | pPAFAH inh | PAFAH1B2 FP inh | PAFAH2 inh | Fam108B inh | PME-1 inh | PAFAH1B3 FP inh
CN(Cc1ccccc1)C(=O)COC(=O)COc1ccc(C#N)cc1 | 33 | 0 | 0 | 0 | 0 | 0
CC1Cc2cc(S(=O)(=O)NCCC(=O)N(C)Cc3ccccc3)ccc2N1C(=O)C1CC1 (stereo not drawn) | 0 | 0 | 0 | 0 | 0 | 0
CN(C)C(=O)COC(=O)c1ccccc1Nc1ccc(SC(F)F)cc1 | 26 | 0 | 0 | 0 | 0 | 0
O=C(Nc1nc2ccsc2c(=O)s1)c1ccco1 | 0 | - | - | 0 | 0 | -
O=S(=O)(Nc1ccccc1)c1ccc(NS(=O)(=O)c2c(F)cccc2F)cc1 | 28 | 0 | 0 | 0 | 0 | 0
O=C(N/N=C/c1c(O)ccc2ccccc12)Nc1ccccc1 | 27 | - | - | 0 | 28 | -
CCc1nc2ccc(C(=O)NCCc3ccc(OC)c(OC)c3)cc2nc1CC | 0 | 0 | 0 | 0 | 0 | 0
Cc1ccc(C(=O)Oc2cc(C)[nH]c(=O)c2[N+](=O)[O-])cc1 | 29.2 | 0 | 0 | 0 | 0 | 0
CCN(CC)C(=O)[C@H]1C[C@H](CC(=O)NC/C=C(\C)CCC=C(C)C)C(=O)N2CCc3c([nH]c4cc(-c5ccco5)ccc34)[C@]12C | 33 | 0 | 0 | - | - | 0
C[C@H](NC(=O)C1CCN(S(=O)(=O)c2ccccc2)CC1)C(=O)NCc1cccc(C(F)(F)F)c1 | 0 | 0 | 0 | 0 | 0 | 0
COc1cccc2c1OC1(C)CC2NC(=O)N1c1cccc(C(=O)Nc2ccc3c(c2)OCCO3)c1 (stereo not drawn) | 0 | 0 | 0 | 0 | 0 | 0
CCOC(=O)C1=CNS(=O)(=O)NC1c1ccc(C#N)cc1 (stereo not drawn) | 0 | 0 | 0 | - | - | 0
CCOC(=O)c1cccc(S(=O)(=O)N2CCOCC2)c1 | 0 | 0 | 0 | 0 | 0 | 0
c1ccc(CSc2nnc3c(n2)OC(c2ccco2)Nc2ccccc2-3)cc1 (stereo not drawn) | 26 | 0 | 0 | 0 | 0 | 0
COc1ccc(/C=C2\SC(=O)N(CCNC(=O)Cc3coc4cc(OC)ccc34)C2=O)cc1 | 0 | 0 | 0 | 0 | 0 | 0
Cc1cccc(C(=O)O/N=C/c2ccc(Br)cc2)c1 | 0 | 37 | 73 | 0 | 0 | 0
CC(=O)c1cccc(NC(=O)NCCc2ccc(Cl)cc2)c1 | 0 | 27 | 0 | 0 | 0 | 0
O=C(c1cc(S(=O)(=O)N2CCN(c3ccccc3)CC2)ccc1Cl)N1CCCCCCC1 | 32 | 0 | 0 | 0 | 0 | 0
CCCCNC(=O)N1CCN(C(c2ccccc2)c2ccccc2)CC1 | 0 | 0 | 0 | 0 | 0 | 0
Cc1ccc(N=C2NC(=O)/C(=C/c3cccn3C)S2)c(C)c1 | 25 | 0 | 0 | 0 | 0 | 0
CCOC(=O)c1c(C)[nH]c(C(=O)OCc2ccc(F)cc2)c1C | - | 0 | 0 | - | - | 0
Cc1c(C)c2ccc(OC(C)C(=O)N[C@@H](Cc3c[nH]c4ccccc34)C(=O)O)c(C)c2oc1=O (stereo partly drawn) | 0 | 24 | 0 | 0 | 0 | 0
Cc1ccc2c(c1)C=CC(C)N2C(=O)c1ccccc1 (stereo not drawn) | 0 | 32 | 0 | 0 | 0 | 0
CCOc1cccc(C=NNc2ccc(S(=O)(=O)Nc3ccccc3C(=O)O)cc2[N+](=O)[O-])c1O | 30 | 0 | 0 | - | - | 0
COc1ccc(C(=O)N2CCN(CCNC(=O)C(=O)Nc3ccc(F)cc3)CC2)cc1OC | 0 | 0 | 0 | 0 | 0 | 0
SMILES | pPAFAH inh | PAFAH1B2 FP inh | PAFAH2 inh | Fam108B inh | PME-1 inh | PAFAH1B3 FP inh
CCCC(=O)Oc1ccc(N(C(=O)CCC)S(=O)(=O)c2cccs2)cc1 | 30 | 0 | 0 | 0 | 0 | 0
S=C(NCCc1ccc(Cl)cc1)NC1CC1 | 0 | 42 | 0 | 0 | 0 | 0
O=C1CSC(c2ccccc2O)N1Cc1ccccc1 (stereo not drawn) | 0 | 25 | 0 | 0 | 0 | 0
Cc1cc(=O)oc(C)c1C(=O)NCc1ccccc1 | 0 | 0 | 0 | 0 | 0 | 0
O=C(COc1cc(O)c2c(=O)cc(-c3ccccc3)oc2c1)c1ccccc1 | 0 | 0 | 0 | 0 | 0 | 0
O=[N+]([O-])c1cccnc1Oc1ccccc1F | 0 | 0 | 0 | 0 | 0 | 0

Compound activity (PubChem BioAssay)
